Pf growth 96h: P. falciparum growth inhibition at 96 hours; P. falciparum luciferase reporter growth, 96 h; Potency, µM (top dose mostly 28.7 µM), hits mostly inhibitors; actives 6.9% (n = 320,000)
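Two parasite generations (96 h, 37 C, 5% CO2) of compound exposure in infected erythrocytes (0.05% parasitemia, 2% hematocrit). Luciferase-reporter P. falciparum; decreased luminescence indicates inhibited growth, aimed at apicoplast-acting delayed death.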
CHX counter: counter-screen for Shiga toxin inhibitors: cycloheximide protein synthesis inhibition | max response, % | cell reporter, cycloheximide protein synthesis inhibition counterscreen | actives 12% (n = 300,000) | AID 2314; in the data active = max response mostly above about 13%, no sharp cut-off; inactive = mostly below about 14%; note: read at 38.3 µM for the half of the compounds with a filed dose
Shiga inhibitor: blocks Shiga toxin action in Vero cells | Vero cells, Shiga toxin protein synthesis inhibition reporter | inhibition, % at 38.7 µM | actives 9.2% (n = 290,000) | AID 2315; in the data active = inhibition mostly above about 28%, no sharp cut-off; inactive = mostly below about 43%
Pf growth 48h: inhibits P. falciparum growth in the first generation, 48 h. actives 5.9% (n = 310,000). Potency, µM (highest dose often 28.7 µM), usual class: inhibitors. AID 504832. P. falciparum luciferase growth in erythrocytes, 48 h
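Read-out is firefly luciferase luminescence from an integrated reporter in P. falciparum, so falling signal marks reduced parasite growth. Infected erythrocytes were at 2% hematocrit and 0.1% parasitemia (final) in Albumax-supplemented RPMI 1640.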
HCMV inh: blocks human cytomegalovirus replication; activity change, negative = inhibition, % at 57.5 µM; HFF cells, HCMV-luciferase reporter, 72 h; active compounds read low; actives 4.5% (n = 410,000); in the data active = activity change below about -60%; inconclusive = no clear call, values can overlap the other calls; inactive = above about -39%
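Screen run at 2 compound doses on HFFs infected with reporter HCMV, MOI 1 PFU/cell. Luciferase activity from cell lysates at 72 h post infection gave inhibition relative to buffer-only and Salinomycin wells.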
Large screens that a line does not name were inactive. Shown are actives, neighbours in structure and some others; about 20% of the full set was active somewhere. Unless noted, calls come from the whole dose curve; as a rule, active = well fitted inhibition curve with a large enough effect; inconclusive = small, poorly fitted or top-dose-only effect, or another doubt; inactive = no such curve, though single readings can be large or run the other way.

Cc1ccc(-c2nc3cc(N)ccc3o2)cc1	CHX counter 25, Shiga inhibitor 68 (no result: Pf growth 96h)
COc1ccc(S(=O)(=O)N/N=c2\oc3c(OC)cccc3cc2S(=O)(=O)c2ccc(C)cc2)cc1OC	Pf growth 48h inconclusive, HCMV inh inconclusive
CCC(Sc1nc2cc(OC)c(OC)cc2c(=O)n1Cc1ccco1)C(=O)NCCOC (centres undefined)	Pf growth 96h inconclusive, Pf growth 48h inconclusive
CCC(CC)C(=O)OCc1cc(=O)n2nc(C3CC3)sc2n1	none (no result: Pf growth 96h, CHX counter, Shiga inhibitor, Pf growth 48h)
Cc1nc(-c2coc3cc(C)c(N=O)c(O)c3/c2=N\N)cs1	none
Cn1c(C(=O)NCCN2CCCCCC2)cc2c(=O)n(C)c3ccccc3c21	none (no result: Pf growth 48h)
COC(=O)C1=C(N)OC(C)=C(C(C)=O)C12C(=O)N(C)c1ccccc12 (centres undefined)	Pf growth 96h 8.28µM
C/C(=N\Nc1ccc(Cl)c(C(=O)O)c1)c1ccccn1	CHX counter 94, Shiga inhibitor 138
O=C(O)c1cc(N/N=C/c2cccc3ccccc23)ccc1Cl	CHX counter 103, Shiga inhibitor 114
CCN(CC)CCNC(=O)c1[nH]c2ccc(OCc3ccccc3)cc2c1C	Pf growth 48h inconclusive, HCMV inh inconclusive
COc1ccc(O)c(CN2CCC(n3nccc3NC(=O)CCOc3ccccc3)CC2)c1	Pf growth 96h inconclusive, Pf growth 48h 13.1µM
COc1ccccc1OCCOCCOc1ccc(C)cc1[N+](=O)[O-]	Pf growth 96h inconclusive
CCOc1ccc(N(CC(=O)N2CCCC2)S(=O)(=O)c2ccc(Cl)cc2)cc1	HCMV inh inconclusive
Cc1ccc(S(=O)(=O)CCC(=O)OCC(=O)Nc2cc(S(=O)(=O)N3CCOCC3)ccc2C)cc1	Pf growth 48h inconclusive (no result: CHX counter, Shiga inhibitor)
O=C(NCc1ccc(F)cc1)C1CCN(S(=O)(=O)c2ccc3c(c2)OCCCO3)CC1	Pf growth 96h inconclusive
CN(C)c1ccc(/C=C/C(=O)c2ccccc2)cc1[N+](=O)[O-]	Pf growth 96h 9.3µM, CHX counter 62, Shiga inhibitor active
CCCCNC(=S)N/N=C/c1cccc(OCC)c1O	Pf growth 96h 1.5µM, Shiga inhibitor 30, Pf growth 48h inconclusive
Cc1ccccc1C(=O)NCC(c1ccco1)N1CCc2ccccc2C1 (centres undefined)	none (no result: CHX counter, Shiga inhibitor)
O=C(COC(=O)c1cccnc1Cl)Nc1cc(S(=O)(=O)N2CCOCC2)ccc1Cl	none (no result: CHX counter, Shiga inhibitor)
CN1CCN(C(CNC(=O)C(=O)Nc2ccc(F)cc2F)c2ccc3c(c2)OCO3)CC1 (centres undefined)	none (no result: Pf growth 96h, CHX counter, Shiga inhibitor, Pf growth 48h)
COc1ccc(C2=NOC(Cn3nc(C(=O)NCc4ccco4)cc3-c3ccccc3)C2)cc1 (centres undefined)	Pf growth 96h 10µM, Pf growth 48h 13µM (no result: CHX counter, Shiga inhibitor)
CCN(CC)c1ccc(/C=N/NC(=O)c2c(-c3ccccc3)noc2C)cc1	none
Cc1ccccc1N/N=C1\CCCNC1=O	Pf growth 48h inconclusive
CCS(=O)(=O)N1CCCC(C(=O)NCCc2ccc(OC)c(OC)c2)C1 (centres undefined)	none
O=C(O)c1cc(N/N=C/C(Cl)=C/c2ccccc2)ccc1Cl	CHX counter 68, Shiga inhibitor 183
O=C(O)C[C@@H]1C(=O)O[C@@H]2C(COC(=O)c3cc(O)c(O)c(O)c3)O[C@@H](OC(=O)c3cc(O)c(O)c(O)c3)[C@@H](OC(=O)c3cc(O)c(O)c4c3[C@H]1[C@H](O)C(=O)O4)[C@H]2OC(=O)c1cc(O)c(O)c(O)c1 (some centres undefined)	Pf growth 96h 2.9µM, Pf growth 48h 3.3µM (no result: HCMV inh)
CCc1ccc2nc(N(CCCN(C)C)C(=O)c3ccc(S(=O)(=O)N(C)C4CCCCC4)cc3)sc2c1	Pf growth 96h inconclusive, Pf growth 48h inconclusive, HCMV inh -86
COc1cc(C)ccc1OCCCON1C(=O)CCC1=O	Shiga inhibitor 20 (no result: Pf growth 48h)
CCOc1cccc(/C=N/NC(=S)Nc2ccccc2[N+](=O)[O-])c1O	Pf growth 96h inconclusive, CHX counter 38, Shiga inhibitor 154, HCMV inh -70
COC(=O)C1=C(N)Oc2c(c(=O)oc3ccccc23)[C@]12C(=O)N(C)c1ccccc12	none
Cc1nccc(-c2cccc(N/N=C(\C#N)C(=O)c3ccccc3)c2)n1	Pf growth 96h 5.22µM, Pf growth 48h 13.1µM, HCMV inh inconclusive
COc1ccccc1CNC(=O)C1CCCN(S(=O)(=O)c2ccc3c(c2)oc(=O)n3C)C1 (centres undefined)	none (no result: Pf growth 96h, CHX counter, Shiga inhibitor, Pf growth 48h)
CC(C)CC(N)c1csc(NC(=O)NCCc2ccccc2)n1 (centres undefined)	none (no result: Pf growth 96h, CHX counter, Shiga inhibitor, Pf growth 48h)
Cc1c(C(=O)N2CCN(S(C)(=O)=O)CC2)oc2ccccc12	Pf growth 96h inconclusive, CHX counter 9.2
CC1=C(C(=O)Nc2ccccc2)C2(CCCCC2)C(C#N)=C(S)N1	Pf growth 96h 10.4µM (no result: Pf growth 48h)
CCN(CC)S(=O)(=O)c1ccc(C(=O)Nc2ccc(OCC(=O)N3CCOCC3)cc2)cc1	Pf growth 96h 0.37µM, Pf growth 48h inconclusive
CCN(CC)CC(=O)c1c[nH]c2ccccc12	Pf growth 96h 2.9µM
Cc1cc(NS(=O)(=O)c2ccc(Nc3nc(-c4sc(C)nc4C)cs3)cc2)no1	none (no result: Pf growth 48h, HCMV inh)
CCC(CC)C(=O)c1c[nH]c(C(=O)OC)c1	none
CC(=O)Nc1ccc(C(=O)Nc2ccc3c(c2)OCO3)cc1	Pf growth 96h 2.3µM, CHX counter 18, Shiga inhibitor 57
CCOc1ccccc1-c1nc(-c2cc3ccc(C)cc3[nH]c2=O)no1	Pf growth 48h 9.3µM
O=P1(O)C=C(c2ccccc2)OC(c2ccccc2)=C1	CHX counter 67.2, Shiga inhibitor 145.5
CCCN(CC(=O)Nc1cc(Cl)ccc1Cl)C(=O)/C=C/c1ccco1	Pf growth 96h inconclusive, CHX counter 55.2, Shiga inhibitor 125.6, Pf growth 48h inconclusive
COc1ccccc1C(c1c(N)n(C)c(=O)n(C)c1=O)C(C)[N+](=O)[O-] (centres undefined)	CHX counter 43.8, Shiga inhibitor 93.7, Pf growth 48h inconclusive
COc1ccc(CNC(=O)CSc2n[nH]c(-c3ccc(OC)cc3)n2)cc1	none (no result: Pf growth 96h, CHX counter, Shiga inhibitor, Pf growth 48h)
O=C(NC(NC(=S)Nc1ccccc1C(=O)O)C(Cl)(Cl)Cl)c1ccco1 (centres undefined)	CHX counter 31, Shiga inhibitor 45
C/C(=N\Nc1nc2ccccc2s1)c1ccc2c(c1)OCO2	CHX counter 53.6, Shiga inhibitor 69.5
COCCNC(=O)c1cc(-c2ccccc2)n(CC2CC(c3ccc(OC)cc3)=NO2)n1 (centres undefined)	Pf growth 96h inconclusive (no result: CHX counter, Shiga inhibitor)
CCOC(=O)c1c(NC(=O)CCCOc2ccc(C)cc2)sc2c1CCC(C)C2 (centres undefined)	none (no result: Pf growth 96h, CHX counter, Shiga inhibitor, Pf growth 48h)
Cc1ccc2oc(Nc3nc(C)c(C)c(C)n3)nc2c1	CHX counter 37, Shiga inhibitor 88
Cc1cc(=O)oc(C)c1C(=O)Nc1ccccc1F	none
CCOC(=O)c1c(NC(=O)CSc2nc3ccccc3s2)sc(C(C)=O)c1C	none
CCOc1cccc(C(=O)Nc2nnc(-c3ccco3)s2)c1	CHX counter 31, Shiga inhibitor 92, Pf growth 48h inconclusive
Cc1ccccc1Cn1ccc(NC(=O)c2nc3ncccn3n2)n1	CHX counter 9.3
CN(C)Cc1c[nH]c2nc[nH]c(=O)c12	none (no result: Pf growth 96h, CHX counter, Shiga inhibitor, Pf growth 48h)
COC(=O)C1=C(c2ccc(OC(F)(F)F)cc2)C[C@@H]2CC[C@H]1N2C(=O)NC1CC1	Pf growth 96h 5.9µM, Pf growth 48h inconclusive (no result: CHX counter, Shiga inhibitor)

High-throughput results deposited in PubChem BioAssay by National Center for Advancing Translational Sciences (NCATS).
